# Bioassay records deposited in PubChem BioAssay by The Scripps Research Institute Molecular Screening Center.
# Rows were chosen to be rich in hits. Some 4.1% of all compounds tested hit in one or more screens of this group.
# DAX1 inh-1: DAX1 (NR0B1) inhibition, primary screen; AID 652010; 1.1% of 370,000 active; HEK293T StAR-luciferase reporter, SF-1/DAX-1 repression relief; inhibition, % at 6.8 µM;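 active means inhibition above the mean over all tested compounds plus 3 SD, cut at about 3.6% in these data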;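 further: 0% = DAX-1 cells with DMSO and 100% = cells lacking DAX-1 with DMSO; higher inhibition means more luminescence from relief of DAX-1 repression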
# ssDAF-12 act: activators of S. stercoralis DAF-12 nuclear receptor. HEK293 ssDAF-12/GRIP1 lit1-tk-luc reporter, luminescence; % of 3 µM dafachronic acid response. activation, % at 6.8 µM. 1% of 370,000 active. AID 652126;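 active means activation above the mean over all tested compounds plus 3 SD, cut at about 0.9% in these data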;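 further: 0% = DMSO-only wells and 100% = 3 µM delta7-dafachronic acid wells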
# DAX1 inh-2: inhibitors of human orphan nuclear receptor DAX1 (NR0B1); inhibition, % at 6.75 µM; 0.99% of 340,000 active; HEK293 Gal4-DAX1 luciferase reporter, luminescence; AID 504766;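 active means inhibition above the mean over all tested compounds plus 3 SD, cut at about 4.2% in these data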;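 further: 0% = DAX1-transfected cells with DMSO and 100% = empty-vector control cells with DMSO; inhibition shows as a rise in luminescence from relieved DAX1 repression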
# Target sequence (P51843 207-470 limits assumed): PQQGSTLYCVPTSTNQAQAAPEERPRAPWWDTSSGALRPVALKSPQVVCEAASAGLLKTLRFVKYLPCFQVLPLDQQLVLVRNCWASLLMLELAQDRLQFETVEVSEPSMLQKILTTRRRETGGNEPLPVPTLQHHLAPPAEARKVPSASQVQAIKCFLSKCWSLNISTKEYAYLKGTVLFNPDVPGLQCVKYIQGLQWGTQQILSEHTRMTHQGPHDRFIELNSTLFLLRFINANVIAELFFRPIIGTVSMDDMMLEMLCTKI
# hcDAF-12 act: activators of H. contortus DAF-12 nuclear receptor. HEK293 hcDAF-12 lit1-tk-luc reporter, luminescence; 0% DMSO, 100% Δ7-dafachronic acid. activation, % at 6.8 µM. 1.4% of 370,000 active. AID 652067;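 active means activation above the mean of all tested compounds plus 3 SD, cut at about 5.5% in these data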;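 further: 100% = response to 3 µM Δ7-dafachronic acid high control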
# hgDAF-12 ag: hgDAF-12 agonism, primary luciferase screen | activation, % at 6.8 µM | 1.8% of 370,000 active | HEK293 GAL4-hgDAF12 UAS-luciferase reporter, agonist luminescence; normalized to butyrate control;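 active means activation above a cutoff set at the mean of all screened compounds plus 3 SD, cut at about 10% in these data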;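 further: 0% = DMSO wells and 100% = sodium butyrate wells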
# * = called active by the depositor; / = not tested or not shown.
SMILES,DAX1 inh-1,ssDAF-12 act,DAX1 inh-2,hcDAF-12 act,hgDAF-12 ag
Cc1ccc(C(=O)C2CCN(CC(=O)N3CCOCC3)CC2)cc1,0,-2,/,-2,1
CCCc1cc(C(=O)NCc2cccs2)no1,2,2.0*,1,4,8
COc1ccc(-c2nnc(SCC(=O)N3CCN(c4ccccc4)CC3)o2)cc1OC,0,-1,6.2*,0,1
COc1cccc(CNC(=O)CN(C)S(=O)(=O)c2ccc(Br)s2)c1,0,-1,10*,-3,0
CCOc1ccc2nc(/N=C/c3c(C)[nH]n(-c4ccccc4)c3=O)sc2c1,2,0.9*,4,2,4
CC(Oc1ccc2c3c(c(=O)oc2c1)CCC3)C(=O)NCC1CCC(C(=O)O)CC1 (stereo not drawn),1,0,4.7*,0,-1
COc1ccc(-c2c(N)cnc(C(=O)O)c2C)c(OCc2ccccc2)c1OC,0,-1,1,-1,1
O=C(NNC(=O)c1cccs1)c1cccc(F)c1,1,1.3*,-1,2,-2
COC(=O)CN1C(c2ccc(OC)cc2)=Nc2ccc(Cl)cc2C1c1ccccc1 (stereo not drawn),0,-2,1,-1,1
CCC(C)CNC(=O)c1cn(C(C)c2ccccc2)nn1 (stereo not drawn),1,-1,/,-1,2
S=C(NCc1ccccn1)Nc1ccccc1Cl,1,-1,1,5.6*,2
Cc1cccc2sc(N(CCCN(C)C)C(=O)COc3ccc(Cl)cc3)nc12,1,-1,4.3*,0,1
Cn1c2ccc(CC(=O)O)cc2c2cc(CC(=O)O)ccc21,0,1,0,1,1
Cc1cc(-c2n[nH]c(=S)n2N=Cc2ccc(OCc3ccccc3)cc2)n[nH]1,-1,0,/,4,6
N#Cc1cc2ccccc2n2nnnc12,0,-1,-1,0,2
CC(=O)Nc1ccc(C(=O)Nc2ccc(S(=O)(=O)NCC3CCCO3)cc2)cc1 (stereo not drawn),-1,-1,0,-1,-1
c1ccc2c(-c3cccc4nccn34)cncc2c1,0,-2,/,-1,3
Cn1c(=NC(=O)c2ccccc2[N+](=O)[O-])sc2cccc(F)c21,3,-1,3,0,13*
CC1=C(C(=O)N2CCOCC2)CC(CC(=O)NCC2CCCCC2)C(=O)N1Cc1ccc(C(C)(C)C)cc1 (stereo not drawn),-1,-1,/,0,-2
COc1ccccc1C(=O)NCC(=O)OCC(=O)N1CC(C)OC(C)C1 (stereo not drawn),-1,0,0,-2,-3
O=C(O)CN1C(=O)COc2cc(S(=O)(=O)N3CCCC3)ccc21,0,-1,5.8*,0,-1
COc1ccc(N(C)C(=O)c2sc(Cl)nc2C)cc1,0,-1,0,-1,0
O=c1c2ccccc2c(/C=N/NS(=O)(=O)c2ccccc2)c(O)n1-c1ccccn1,-1,1.0*,-1,0,0
O=C(c1ccc2oc(CCCc3ccccc3)nc2c1)N1CCCCC1CO (stereo not drawn),3.8*,0,1,1,8
COc1ccc2nc(NCc3ccc(OC)c(OC)c3OC)sc2c1,0,-1,1,-2,-1
SMILES,DAX1 inh-1,ssDAF-12 act,DAX1 inh-2,hcDAF-12 act,hgDAF-12 ag
Cc1cccc(NC(=O)c2cnc3sccn3c2=O)n1,1,-1,1,1,3
COc1ccc(Cl)cc1S(=O)(=O)N1CCN(C(=O)c2n[nH]c(=O)c3ccccc23)CC1,-1,-1,-2,-2,-3
Cc1c(CCC(=O)NCCCN2CCCC2=O)c(=O)oc2c(C)c(O)ccc12,1,-1,-1,0,4
Cc1cc(NC(=O)C(C)SCC(=O)OCC(=O)N(C)c2ccccc2)no1 (stereo not drawn),1,-1,4.6*,-1,2
CN(C)CCN(C(=O)c1ccc2ccccc2c1)c1nc2cc3c(cc2s1)OCCO3,3.7*,0,1,1,8
CC(C)c1ccc(-n2nnnc2SCC(=O)NC2CC2)cc1,-2,0,1,-1,-2
COc1cccc(C(=O)Cn2c(NCCO)nc3ccccc32)c1,0,-1,-1,0,0
COc1cc(Cl)ccc1OCc1cc(C(=O)NCC(C)(C)N2CCOCC2)no1,1,-1,-1,2,6
COC(=O)[C@@]12C[C@@H](CC(=O)N3CCN(C(=O)C4CC4)CC3)C(=O)N(Cc3cccc4ccccc34)C1=CCC(C)(C)C2,1,0,/,-1,-3
Cc1ccc(NC(=O)c2ccc([N+](=O)[O-])cc2Cl)nc1,2,-1,-1,0,11*
C[C@@H]1ON(C)[C@H]2C[C@H]3c4[nH]c5ccccc5c4CCN3C(=O)[C@@H]12,1,1.0*,-1,3,1
O=C(NCc1cccnc1)c1ccc2c(c1)N(Cc1ccccc1)CCS2,1,-1,6.0*,-3,-1
COc1ccc(S(=O)(=O)N2CCCCCC2)cc1C(=O)N(C)CC(=O)Nc1ccc(Cl)c(Cl)c1,-2,-1,0,0,-2
c1ccc(Cc2c(-c3ccccc3)nc3c4ccccc4ccn23)cc1,0,0.9*,1,5,2
CCC1(C)NC(=O)N(CC(=O)c2cc(C)n(C3CC3)c2C)C1=O (stereo not drawn),1,0,0,0,1
O=S1(=O)CC2c3ccccc3CN2CN1CCc1ccccc1 (stereo not drawn),0,-1,/,3,6
COc1cc(/C=C/C(=O)C2C(=O)C=C(C)OC2=O)cc(OC)c1O (stereo not drawn),0,0,0,3,-2
COc1cc(C=O)ccc1OCc1ccc(Cl)nc1,1,-1,2,0,11*
COc1cc(Cl)ccc1OCc1cc(C(=O)NCc2cc(C(C)C)no2)no1,4.1*,0,1,2,10
COc1ccc(Nc2nc(C)c3ccccc3n2)cc1,1,1.1*,3,6.5*,10
O=c1ccn([C@@H]2O[C@H](CNCc3cccn3-c3nccs3)[C@@H](O)[C@H]2O)c(=O)[nH]1,1,-1,/,4,4
CC(=O)Nc1cc2c3ccccc3ccc2c2ccccc12,-1,-1,1,0,3
Cc1cc(C(=O)Nc2ccc3c(c2)OCCO3)co1,4.1*,1,1,6.1*,9
CCOC(=O)C1CCN(C(=O)c2cc(COc3ccc(F)cc3F)on2)CC1,3,1,2,2,12*
O=C(Nc1cccc(Cl)c1)ON1CCCCC1,0,0,1,1,-4
Oc1c(/C=N/Nc2cccc3cccnc23)ccc2ccccc12,1,0,1,1,0
